Measurements reported in PubChem BioAssay (EPA / NIEHS).
Records with an inconclusive call do not appear. Active and inactive are the calls of the source. The calls were made as follows, unless noted: active = hit-call score of the fitted dose curve at least 0.9, where 1 is the maximum; inactive = score below 0.9.

What was measured:
[1] = CCTE_Mundy_HCI_Cortical_Synap_Neur_Matur_NeuronCount: CCTE's Synaptogenesis and Neurite Maturation Assay in rat cortical cells for Neuron Count, Mundy Lab (AID 2284242; active = hit-call score of the fitted dose curve at least 0.9, where 1 is the maximum)
Outline: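 Rat primary cortical cells, AraC added at DIV 5, dosed with media change from DIV 7 to DIV 12. Fixed, Hoechst-stained and immunolabelled for MAP2 and synaptophysin; neuron number counted by high-content imaging, loss fitted versus DMSO.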

[2] = IUF_NPC2c_oligodendrocyte_migration_120hr: Leibniz Research Institute for Environmental Medicine (IUF) 120-hour Neural Progenitor Cell Migration Assay for Oligodendrocyte Migration (NPC2c) (AID 2284297);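 also: O4-positive oligodendrocyte migration distance divided by radial glia migration distance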
Outline: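 Human fetal neural progenitor spheres (0.3 mm) are plated on poly-D-lysine/laminin in N2 differentiation medium and exposed for 120 h, with half-medium renewal at day 3. Oligodendrocyte (O4+) migration distance comes from ICC imaging, normalised to radial glia migration.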

[3] = IUF_NPC2a_radial_glia_migration_120hr: Leibniz Research Institute for Environmental Medicine (IUF) 120-hour Neural Progenitor Cell Migration Assay for Radial Glia Migration (NPC2a) (AID 2284298)
Outline: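 Human fetal-cortex neural progenitor spheres (0.3 mm) plated on poly-D-lysine/laminin in N2 differentiation medium, exposed 120 h at 37C with half-medium renewal at day 3. Radial glia migration distance (um) measured from Hoechst-stained nuclei images; DMSO baseline.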

[4] = IUF_NPC2a_radial_glia_migration_72hr: Leibniz Research Institute for Environmental Medicine (IUF) 72-hour Neural Progenitor Cell Migration Assay for Radial Glia Migration (NPC2a) (AID 2284299)
Outline: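 Human fetal neural progenitor spheres (0.3 mm) plated on poly-D-lysine/laminin in N2 differentiation medium and exposed from day 0 at 7 concentrations; radial glia migration distance from sphere edge measured at 72 h on brightfield images, mean of four directions, vs DMSO.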

[5] = IUF_NPC2b_neuronal_migration_120hr: Leibniz Research Institute for Environmental Medicine (IUF) 120-hour Neural Progenitor Cell Migration Assay for Neuron Migration (NPC2b) (AID 2284300)
Outline: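 0.3 mm hNPC spheres on poly-D-lysine/laminin in N2 differentiation medium exposed 120 h, half-medium refresh day 3; 7 concentrations, DMSO max 0.1%. Neuron (TUBB3) distance from sphere core by ICC imaging, normalised to radial glia migration.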

[6] = IUF_NPC3_neuronal_differentiation_120hr: Leibniz Research Institute for Environmental Medicine (IUF) 120-hour Neuronal Differentiation Assay (NPC3) (AID 2284301)
Outline: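 Primary human fetal neural progenitor spheres (GW 16-19, 0.3 mm) plated on poly-D-lysine/laminin in N2 medium, exposed from day 0 for 120 h with half-medium refresh at day 3. TUBB3+ cells as percent of Hoechst nuclei in migration area; DMSO baseline.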

[7] = IUF_NPC4_neurite_area_120hr: Leibniz Research Institute for Environmental Medicine (IUF) 120-hour Neuronal Morphology Assay for Neurite Area (NPC4) (AID 2284305; active = hit-call score of the fitted dose curve at least 0.9, where 1 is the maximum)
Outline: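 Human fetal cortex-derived neural progenitor spheres (0.3 mm, GW 16-19) plated on poly-D-lysine/laminin in N2 differentiation medium and exposed from day 0 for 120 h across 7 concentrations plus solvent control. Neurite area is mean pixel area per TUBB3-positive neuron via skeletonization, analysed relative to DMSO.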

[8] = IUF_NPC2-5_cytotoxicity_72hr: Cytotoxicity Assessment at 72 hours in the Leibniz Research Institute for Environmental Medicine (IUF) Neural Progenitor Cell Migration and Differentiation Assay for Cytotoxicity (NPC2-5) (AID 2284306; active = hit-call score of the fitted dose curve at least 0.9, where 1 is the maximum;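 also: LDH release into supernatant measured by resorufin fluorescence marking membrane damage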)
Outline: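 Human fetal (GW 16-19) neural progenitor spheres, 0.3 mm, plated on poly-D-lysine/laminin in N2 differentiation medium and exposed from day 0 to 7 concentrations plus solvent control (DMSO ≤0.1%). LDH-dependent resazurin-to-resorufin fluorescence in supernatant at 72 h.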

[9] = IUF_NPC2-5_cell_number_120hr: Cell Number Assessment at 120 hours in the Leibniz Research Institute for Environmental Medicine (IUF) Neural Progenitor Cell Migration and Differentiation Assay (NPC2-5) (AID 2284308);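 also: count of Hoechst-stained nuclei in migration zone around plated human neural progenitor spheres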
Outline: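 Human fetal neural progenitor spheres (0.3 mm) plated on poly-D-lysine/laminin in N2 differentiation medium, exposed five days across 7 concentrations with half-medium refresh at day 3. Hoechst-positive nuclei counted in migration area at 120 h, relative to DMSO.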

[10] = IUF_NPC2-5_viability_120hr: Viability Assessment at 120 hours in the Leibniz Research Institute for Environmental Medicine (IUF) Neural Progenitor Cell Migration and Differentiation Assay (NPC2-5) (AID 2284312)
Outline: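 Human fetal (GW 16-19) neural progenitor spheres of 0.3 mm were plated on poly-D-lysine/laminin in N2 differentiation medium and exposed from day 0 for 120 h, with half-medium refresh at day 3. Viability was read as alamar blue resazurin-to-resorufin fluorescence against DMSO.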

[11] = system: Brachyury (BRA) Protein Expression, Deisenroth Lab, TBXT (gene 6862); assay: CCTE_Deisenroth_DEVTOX-GLR_legacy_Bra: (Legacy) CCTE's DevTox GLR-Endo Assay Evaluation of Brachyury (BRA) Protein Expression, Deisenroth Lab (AID 2284329)
Outline: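 RUES2-GLR human pluripotent cells differentiated 48 h with two 24-h-interval chemical exposures (1 nM - 200 uM, 10 points); fixed, nuclear-stained, imaged. Bra+ cell percentage (intensity 5x BMAD above pluripotent control median) fitted relative to 0.2% DMSO.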

[12] = CCTE_Deisenroth_DEVTOX-GLR_legacy_CellCount: (Legacy) Viability Assessment in CCTE's DevTox GLR-Endo Assay, Deisenroth Lab (AID 2284331); details: actives raise or lower the signal
Outline: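 RUES2-GLR human pluripotent cells were seeded 24 h, then differentiated 48 h with two compound doses at 24 h intervals (10-point, 1 nM - 200 uM). Fixed nuclei were imaged and counted; bidirectional fitting versus 0.2% DMSO.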

[13] = system: SRY-box transcription factor 17 (SOX17) Protein Expression, Deisenroth Lab, SOX17 (gene 64321); assay: CCTE_Deisenroth_DEVTOX-GLR_legacy_Sox17: (Legacy) CCTE's DevTox GLR-Endo Assay Evaluation of SRY-box transcription factor 17 (SOX17) Protein Expression, Deisenroth Lab (AID 2284341); details: actives raise or lower the signal
Outline: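 Percent SOX17-positive cells, scored by high-content imaging as mean intensity exceeding pluripotent-control median by 5x BMAD, divided by cell count. Human RUES2-GLR endoderm differentiation, 48 h, two exposures 24 h apart, 1 nM–200 uM; DMSO-referenced bidirectional fitting.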

[14] = system: SRY-box transcription factor 2 (SOX2) Protein Expression, Deisenroth Lab, SOX2 (gene 6657); assay: CCTE_Deisenroth_DEVTOX-GLR_legacy_Sox2: (Legacy) CCTE's DevTox GLR-Endo Assay Evaluation of SRY-box transcription factor 2 (SOX2) Protein Expression, Deisenroth Lab (AID 2284346)
Outline: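 RUES2-GLR human pluripotent cells seeded 24 h, then differentiated 48 h in defined media with two chemical doses 24 h apart (10-point, 1 nM–200 uM). Fixed, nuclear-stained, imaged; % Sox2+ cells (>5x BMAD over endoderm control median), DMSO-subtracted, fitted upward.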

[15] = system: SRY-box transcription factor 2 (SOX2) Protein Expression, Deisenroth Lab, SOX2 (gene 6657); assay: CCTE_Deisenroth_DEVTOX-GLR_Endo_SOX2: CCTE's DevTox GLR-Endo Assay Evaluation of SRY-box transcription factor 2 (SOX2) Protein Expression, Deisenroth Lab (AID 2284412; active = hit-call score of the fitted dose curve at least 0.9, where 1 is the maximum)
Outline: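 RUES2-GLR human pluripotent cells were seeded 24 h, then differentiated 48 h with two chemical exposures 24 h apart. Cells were fixed, nuclei stained and imaged by high-content microscopy. Endpoint is %SOX2+ cells over cell count, minus 0.2% DMSO control; 10-point series 1 nM–200 uM.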

[16] = system: SRY-box transcription factor 17 (SOX17) Protein Expression, Deisenroth Lab, SOX17 (gene 64321); assay: CCTE_Deisenroth_DEVTOX-GLR_Endo_SOX17: CCTE's DevTox GLR-Endo Assay Evaluation of SRY-box transcription factor 17 (SOX17) Protein Expression, Deisenroth Lab (AID 2284413)
Outline: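 Endpoint: % change in SOX17+ fraction (SOX17+ cells / cell count) vs 0.2% DMSO solvent control. RUES2-GLR reporter cells, 48 h endoderm differentiation, two doses at 24 h intervals, high-content fluorescence imaging, 5 fields/well.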

[17] = system: Brachyury (BRA) Protein Expression, TBXT (gene 6862); assay: CCTE_Deisenroth_DEVTOX-GLR_Endo_BRA: CCTE's DevTox GLR-Endo Assay Evaluation of Brachyury (BRA) Protein Expression, Deisenroth Lab (AID 2284417)
Outline: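 Endpoint is the fraction of BRA reporter-positive cells over total nuclei, corrected by subtracting the 0.2% DMSO value. Chemicals (1 nM - 200 uM, 10 points) were dosed twice during 48 h differentiation of RUES2-GLR cells, read by imaging.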

[18] = CCTE_Deisenroth_DEVTOX-GLR_Endo_CellCount: Viability Assessment in CCTE's DevTox GLR-Endo Assay, Deisenroth Lab (AID 2284420)
Outline: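 RUES2-GLR pluripotent cells seeded 24 h, then differentiated 48 h in defined media with two chemical exposures 24 h apart. Nuclei counted by high-content imaging; 10-point 1 nM–200 uM series; percent change versus 0.2% DMSO.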

[19] = system: SRY-box transcription factor 17 (SOX17) Protein Expression, Deisenroth Lab, SOX17 (gene 64321); assay: CCTE_Deisenroth_DEVTOX-GLR_Pluri_SOX17: CCTE's DevTox GLR-Pluri Assay Evaluation of SRY-box transcription factor 17 (SOX17) Protein Expression, Deisenroth Lab (AID 2284427; active = hit-call score of the fitted dose curve at least 0.9, where 1 is the maximum)
Outline: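 RUES2-GLR pluripotent cells were induced toward endoderm over 48 h and received two compound doses 24 h apart, in a 10-point series from 1 nM to 200 uM. The percentage of SOX17+ cells among total cells was measured by high-content imaging and reported minus the 0.2% DMSO control.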

[20] = system: SRY-box transcription factor 2 (SOX2) Protein Expression, Deisenroth Lab, SOX2 (gene 6657); assay: CCTE_Deisenroth_DEVTOX-GLR_Pluri_SOX2: CCTE's DevTox GLR-Pluri Assay Evaluation of SRY-box transcription factor 2 (SOX2) Protein Expression, Deisenroth Lab (AID 2284428)
Outline: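 RUES2-GLR human pluripotent cells, two exposures 24 h apart over 48 h differentiation; 10-point series 1 nM - 200 uM. High-content imaging gives SOX2+ cells divided by cell count, reported as percent change versus 0.2% DMSO.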

[21] = system: Brachyury (BRA) Protein Expression, Deisenroth Lab, TBXT (gene 6862); assay: CCTE_Deisenroth_DEVTOX-GLR_Pluri_BRA: CCTE's DevTox GLR-Pluri Assay Evaluation of Brachyury (BRA) Protein Expression, Deisenroth Lab (AID 2284429; active = hit-call score of the fitted dose curve at least 0.9, where 1 is the maximum)
Outline: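 Human pluripotent RUES2-GLR cells, seeded 24 h, were differentiated 48 h in defined media with two chemical doses at 24-h intervals (10-point, 1 nM - 200 uM). Readout: percent BRA+ cells by fluorescent reporter imaging, minus 0.2% DMSO control.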

[22] = CCTE_Deisenroth_DEVTOX-GLR_Pluri_CellCount: Viability Assessment in CCTE's DevTox GLR-Pluri Assay Evaluation of Total Cell Counts, Deisenroth Lab (AID 2284430)
Outline: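 RUES2-GLR human pluripotent cells, seeded 24 h, then differentiated 48 h with two chemical exposures 24 h apart; 10-point series 1 nM - 200 uM. Fixed, nuclear-stained, imaged (5 fields/well); nuclei count as % change vs 0.2% DMSO.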

[23] = CCTE_Deisenroth_H295R-HTRF_384WELL_ESTRADIOL: CCTE's H295R-HTRF Assay Evaluation of Estradiol Concentration, Deisenroth Lab (AID 2284361); details: actives raise or lower the signal
Outline: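 H295R cells exposed 48 h to chemicals at 0.001 - 100 uM final (nine points, triplicate); estradiol in conditioned medium measured by HTRF immunoassay, fitted bidirectionally versus DMSO. Viability by CellTiter-Glo on same plates.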

[24] = CCTE_Deisenroth_H295R-HTRF_384WELL_TESTOSTERONE: CCTE's H295R-HTRF Assay Evaluation of Testosterone Concentration, Deisenroth Lab (AID 2284373); details: actives raise or lower the signal
Outline: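 Secreted testosterone was quantified by HTRF immunoassay of medium from human adrenocortical H295R cells after 48 h chemical exposure at 0.001–100 uM final. Gain or loss was fitted against DMSO. ATP-based viability was read on matched wells, five experimental replicates.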

[25] = CCTE_Deisenroth_H295R-HTRF_384WELL_CTOX: Cytotoxicity Assessment in CCTE's H295R-HTRF Assay, Deisenroth Lab (AID 2284380; active = hit-call score of the fitted dose curve at least 0.9, where 1 is the maximum)
Outline: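 H295R adrenocortical carcinoma cells plated 24 h, then exposed 48 h to nine-point series 0.001–100 uM final, triplicate, n=5. ATP measured by CellTiter-Glo 2.0 luminescence on same plates after medium collection; loss versus DMSO.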

Measured: AC50

F
inactive: [1] | [2] | [3] | [4] | [5] | [6] | [7] | [8] | [9] | [10]

c1cc(-c2cnn3cc(-c4ccc(OCCN5CCCCC5)cc4)cnc23)ccn1
active: [11] 20 µM | [12] 20 µM | [13] 24.6 µM | [14] 5.11 µM | [15] 30.1 µM | [16] 24.1 µM | [17] 1.44 µM | [18] 20 µM | [20] 3.94 µM | [21] 3.02 µM | [22] 3.39 µM
inactive: [19]

Clc1ccc(COC(Cn2ccnc2)c2ccc(Cl)cc2Cl)cc1 (stereo not given)
active: [23] 0.703 µM | [24] 0.327 µM
inactive: [25]
